Bioassay records: PubChem, National Center for Advancing Translational Sciences (NCATS)
HP1b chromo inh = HTS for Inhibitors of HP1-beta Chromodomain Interactions with Methylated Histone Tails; Potency, µM (series often up to 114 µM), inactives show at the highest dose activity change, negative = inhibition, usual class: inhibitors; AID 540317, 2011; actives 0.56% (n = 390,000); Chromobox protein homolog 1 (Homo sapiens), P83916; AlphaScreen HP1-beta / biotin-H3K9me3 peptide binding; also: potency is read from the fitted curve at half-maximal effect; nearly all actives have a fitted effect of over 70% in size
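HP1-beta protein (50 nM final) preincubated 30 min at room temperature with biotinylated H3(1-18)K9me3 peptide (50 nM) in PBS pH 7.4, 0.01% Tween-20, then compound added for 30 min. AlphaScreen streptavidin donor/nickel chelate acceptor beads (10 ug/mL final), 30 min dark, luminescence read.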
PLK1 PBD inh = qHTS for Inhibitors of PLK1-PDB (polo-like kinase 1 - polo-box domain): Primary Screen | Potency, µM, inactives show max response, negative = inhibition, most hits filed as inhibitors | AID 720504, 2013 | actives 2.8% (n = 360,000) | Plk1 PBD binding of FITC phosphopeptide, fluorescence polarization; also: potency is read from the fitted curve at half-maximal effect; series mostly up to about 57 µM; % is scaled to controls: 0 for no effect and ±100 for the full control effect; nearly all actives have a fitted effect of over 65% in size
Target sequence (P53350 whole entry, looked up, the tested form may be a part): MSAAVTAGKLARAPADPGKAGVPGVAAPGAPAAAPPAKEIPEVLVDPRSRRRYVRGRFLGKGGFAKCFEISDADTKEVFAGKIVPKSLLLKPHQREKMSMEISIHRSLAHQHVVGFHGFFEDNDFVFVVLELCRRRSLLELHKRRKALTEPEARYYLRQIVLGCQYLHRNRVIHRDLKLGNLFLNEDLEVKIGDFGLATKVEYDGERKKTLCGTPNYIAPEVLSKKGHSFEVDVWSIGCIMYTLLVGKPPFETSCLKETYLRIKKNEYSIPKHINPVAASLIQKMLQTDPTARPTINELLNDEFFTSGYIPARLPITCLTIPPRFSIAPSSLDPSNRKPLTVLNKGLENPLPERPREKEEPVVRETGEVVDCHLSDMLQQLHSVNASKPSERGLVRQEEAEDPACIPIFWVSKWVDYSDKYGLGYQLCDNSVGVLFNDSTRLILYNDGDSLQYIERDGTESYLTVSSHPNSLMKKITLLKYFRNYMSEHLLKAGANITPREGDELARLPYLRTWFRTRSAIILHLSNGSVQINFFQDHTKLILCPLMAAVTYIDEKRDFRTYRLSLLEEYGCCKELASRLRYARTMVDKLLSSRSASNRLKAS
VDR inh = Inhibitors of the vitamin D receptor (VDR): qHTS; Potency, µM, without a hit: max response, negative = inhibition, usual class: inhibitors; Vitamin D3 receptor (Homo sapiens), P11473; VDR-SRC2-3 peptide fluorescence polarization, 2 h; actives 0.93% (n = 400,000); also: potency is read from the fitted curve at half-maximal effect; % is scaled to controls: 0 for no effect and ±100 for the full control effect
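Measured by FP: displacement of SRC2-3 coactivator peptide from VDR by library compounds, following a two-hour ambient incubation.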
JMJD2A Tudor = qHTS Assay for Inhibitors of JMJD2A-Tudor Domain | AlphaScreen JMJD2A-Tudor / H3K4me3 peptide binding | Potency, µM (series often up to 114 µM), for inactives: top-dose activity change, negative = inhibition, usual class: inhibitors | actives 4.4% (n = 390,000) | AID 504339, 2011; also: potency is read from the fitted curve at half-maximal effect; % is scaled to controls: 0 for no effect and ±100 for the full control effect; nearly all actives have a fitted effect of over 50% in size
G9a inh-1 = qHTS Assay for Inhibitors of Histone Lysine Methyltransferase G9a. AID 504332, 2011. Potency, µM (titrated, usually from 102 µM), without a hit: at the highest dose activity, negative = inhibition, most hits filed as inhibitors. G9a H3K9 monomethylation, AlphaScreen, 2 h. actives 8.8% (n = 350,000); also: potency is read from the fitted curve at half-maximal effect; % is scaled to controls: 0 for no effect and ±100 for the full control effect; nearly all actives have a fitted effect of over 75% in size
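Readings reflect AlphaScreen signal from monomethyl-H3K9 antibody detection. HMT at 20 nM; substrate b-H3K9 500 nM; cofactor SAM 20 uM; 2 h RT reaction; compounds tested as titrations in qHTS with 15 min preincubation.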
BAZ2B block = qHTS Assay for Inhibitors of BAZ2B; Bromodomain adjacent to zinc finger domain protein 2B (Homo sapiens), Q9UIF8; AlphaScreen BAZ2B-H3K14Ac peptide displacement; Potency, µM (titrated, usually from 114 µM), inactives show at the top dose activity change, negative = inhibition, actives largely listed as inhibitors; actives 4.4% (n = 360,000); AID 504333, 2011; also: potency is read from the fitted curve at half-maximal effect; % is scaled to controls: 0 for no effect and ±100 for the full control effect; nearly all actives have a fitted effect of over 60% in size
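Inhibition is scored as reduced AlphaScreen emission. The BAZ2B/b-H3(5-23)K14Ac complex (50 nM each) in PBS pH 7.4, 0.01% Tween-20 meets compound (up to 110 uM) for 30 min at RT before bead addition.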
JMJD2E inh = Confirmation qHTS Assay for Inhibitors of Human Jumonji Domain Containing 2E (JMJD2E). shares compounds with JMJD2A Tudor. Recombinant JMJD2E, FDH-coupled NADH fluorescence (FDH is formaldehyde dehydrogenase). Potency, µM (doses to about 56.8 µM), for inactives: at the top dose activity change, negative = inhibition, usual class: inhibitors. actives 93% (n = 140)
FDH counter = Counterscreen for JMJD2E Inhibitors: qHTS Assay for Inhibitors of Formaldehyde Dehydrogenase (FDH). shares compounds with JMJD2A Tudor. FDH enzyme assay, NADH fluorescence kinetic. Potency, µM (highest dose often 56.7 µM), without a hit: at the highest dose activity, negative = inhibition, usual class: inhibitors. actives 10% (n = 140)
G9a inh-2 = qHTS Assay for Inhibitors of Histone Lysine Methyltransferase G9a: Hit Confirmation; shares compounds with JMJD2A Tudor; G9a H3K9 monomethylation, AlphaScreen, 2 h; Potency, µM, most hits filed as inhibitors; actives 89% (n = 370); AID 588344, 2011; also: potency is read from the fitted curve at half-maximal effect; nearly all actives have a fitted effect of over 65% in size
Numbers without * were called inactive; ! = not active in a repeat; [ ] = dose if it differs, or a comment. Rows were chosen to be rich in hits. Some 11% of all compounds tested hit in one or more screens of this group. Calls follow the shape of the dose curve; as a rule, active = well fitted curve in the direction sought with a large enough effect; inconclusive = small, poorly fitted or top-dose-only effect, or another doubt; inactive = no such curve, though single readings can be large; an effect the other way counts as inactive or inconclusive.

CC(/C=N/NC(=O)c1nnn(-c2nonc2N)c1CN1CCCCC1)=C\c1ccccc1 was read as HP1b chromo inh 27%, PLK1 PBD inh -13%, VDR inh 29%, JMJD2A Tudor -15% and BAZ2B block -17%.
Screening CC(C(=O)N1CCCCC1)N(C)CC(=O)Nc1cccc(F)c1 (stereo not drawn) returned HP1b chromo inh -22%, PLK1 PBD inh 0%, VDR inh -2%, JMJD2A Tudor 25µM*, G9a inh-1 inconclusive, BAZ2B block 16µM* and G9a inh-2 45*.
O=S(=O)(NN1CCOCC1)c1ccc(Br)cc1 was read as HP1b chromo inh 40%, PLK1 PBD inh 7.5µM*, VDR inh inconclusive, JMJD2A Tudor -3%, G9a inh-1 0.4µM*, BAZ2B block 0% and G9a inh-2 1.6*.
`Cc1cc2nn(-c3ccc(F)cc3)nc2cc1N` gave HP1b chromo inh 8%, PLK1 PBD inh -23%, VDR inh 3%, JMJD2A Tudor -25%, G9a inh-1 1µM*, BAZ2B block -28% and G9a inh-2 0.56*.
COc1ccc(NC(=O)c2ccc(-c3ccc(C(C)=O)cc3)o2)cn1 was read as HP1b chromo inh -19%, PLK1 PBD inh -18%, VDR inh -2%, JMJD2A Tudor -27%, G9a inh-1 1.6µM*, BAZ2B block 2% and G9a inh-2 inconclusive.
O=C(COc1ccccc1)N/N=C/c1ccc([N+](=O)[O-])o1 was read as HP1b chromo inh 39%, PLK1 PBD inh -10%, VDR inh -4%, JMJD2A Tudor -15%, G9a inh-1 -26%[59 µM] and BAZ2B block -12%.
`CN/S(=N/S(=O)(=O)c1ccccc1)c1ccc(C)cc1` (stereo not drawn) gave HP1b chromo inh 28%, PLK1 PBD inh -6%, VDR inh 0%, JMJD2A Tudor -4%, G9a inh-1 17%[59 µM] and BAZ2B block 24%.
For COc1cc2c(cc1NC(=O)CN(C)Cc1ccc(OC)c(OC)c1)oc1ccccc12 the results were HP1b chromo inh 23%, PLK1 PBD inh -12%, VDR inh 6%, JMJD2A Tudor -28%, G9a inh-1 inconclusive and BAZ2B block -8%.
For Cc1ccc(N2C(=O)CC(Sc3ncn[nH]3)C2=O)cc1C (stereo not drawn) the results were HP1b chromo inh -62%, PLK1 PBD inh 30µM*, VDR inh -1%, JMJD2A Tudor 10µM*, G9a inh-1 2µM*, BAZ2B block inconclusive, JMJD2E inh 7.1µM* and FDH counter 0.22µM*.
Screening COc1cc(C(c2c(O)cc(C)[nH]c2=O)c2c(O)cc(C)[nH]c2=O)ccc1O returned HP1b chromo inh -10%, PLK1 PBD inh -11%, VDR inh inconclusive, JMJD2A Tudor -11%, G9a inh-1 -6% and BAZ2B block -3%.
CN1CCN(S(=O)(=O)c2cccc(C(=O)Nc3ccccc3N3CCCC3)c2)CC1 was read as HP1b chromo inh 2%, PLK1 PBD inh -8%, VDR inh -5%, JMJD2A Tudor -13%, G9a inh-1 inconclusive and BAZ2B block -29%.
CC(=O)c1sc2nsc(SCCN3CCOCC3)c2c1N was read as HP1b chromo inh 79µM*, PLK1 PBD inh 30µM*, VDR inh -17%, JMJD2A Tudor 6.3µM*, G9a inh-1 0.79µM*, BAZ2B block -36% and G9a inh-2 2.5*.
`O=C(COc1ccccc1)Nc1nnc(S(=O)(=O)Nc2ccccc2)s1` gave HP1b chromo inh 46%, PLK1 PBD inh -3%, VDR inh 0%, JMJD2A Tudor inconclusive, G9a inh-1 inconclusive, BAZ2B block 1.4µM*! and G9a inh-2 inconclusive.
Screening CS(=O)(=O)Oc1ccc(/C=C2\C(=N)N3N=C(CC(=O)N4CCOCC4)SC3=NC2=O)cc1Cl returned HP1b chromo inh 32%, PLK1 PBD inh 0%, VDR inh -12%, JMJD2A Tudor 14%, G9a inh-1 0% and BAZ2B block -4%.
`C/[N+]([O-])=C\C1C(=O)CC(C)(C)CC1=O` gave HP1b chromo inh 47%, PLK1 PBD inh 2%, VDR inh 7%, JMJD2A Tudor -3%, G9a inh-1 2% and BAZ2B block -16%.
`C[C@H]1CN([C@@H](C)CO)C(=O)c2cc(Br)cnc2O[C@H]1CN(C)Cc1ccccc1C(=O)O` gave PLK1 PBD inh 0%.
For COc1ccc(NC(C)c2cc(Cl)ccc2O)cc1 (stereo not drawn) the results were HP1b chromo inh 71µM*, PLK1 PBD inh -28%, VDR inh -13%, JMJD2A Tudor 9%[11.4 µM], G9a inh-1 inconclusive, BAZ2B block 32µM* and G9a inh-2 inconclusive.
For CCC(Sc1nc2c(c(=O)n1CC)SC(C)C2)C(=O)OC (stereo not drawn) the results were HP1b chromo inh 19%, PLK1 PBD inh -14%, VDR inh -5%, JMJD2A Tudor -18%, G9a inh-1 -6%[59 µM] and BAZ2B block -2%.
c1csc(Cc2nn3c(-c4n[nH]c5c4CCC5)nnc3s2)c1 was read as HP1b chromo inh -15%, PLK1 PBD inh 2.7µM*, VDR inh -19%, JMJD2A Tudor inconclusive, G9a inh-1 inconclusive, BAZ2B block inconclusive and G9a inh-2 13*.
Cc1ccc(-n2nc3ccc(N)cc3n2)cc1 was read as HP1b chromo inh -9%, PLK1 PBD inh 4%, VDR inh -2%, JMJD2A Tudor -6%, G9a inh-1 inconclusive, BAZ2B block -35% and G9a inh-2 0.25*.
